Assay outcomes as filed in PubChem BioAssay.
A selection: hits, their analogues and other compounds. The true share with any hit is near 15%.
SARS PLpro yeast = SARS-CoV PLP inhibition in yeast. S. cerevisiae expressing SARS-CoV PLpro, growth rescue. Potency, µM (highest dose often 32.9 µM), for the others: at the highest dose activity, positive = growth rescue, actives largely listed as activators. 330,000 compounds, 0.19% hits. AID 485353; calls by dose curve; also: potency is read from the fitted curve at half-maximal effect; 0% is about no effect; nearly all actives have a fitted effect of over 55% in size
Sm TGR inh = S. mansoni TGR enzyme inhibition; Q962Y6; AID 485364; 360,000 compounds, 3% hits; purified TGR, DTNB reduction, TNB absorbance 405 nm; Potency, µM (top dose mostly 114 µM), inactives show at the top dose activity change, negative = inhibition, hits mostly inhibitors; also: potency is read from the fitted curve at half-maximal effect; % is scaled to controls: 0 for no effect and ±100 for the full control effect; nearly all actives have a fitted effect of over 60% in size
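First, TGR (20 nM dispensed) and NADPH were mixed with compound. Second, a 15 min room-temperature incubation followed. Third, further NADPH and then DTNB were added to start the reaction. Finally, TNB absorbance was monitored kinetically.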
HCMV antiviral = human cytomegalovirus inhibition | HFF cells, HCMV-luciferase reporter, 72 h; active compounds read low | 410,000 compounds, 4.5% hits | AID 1259415 | activity change, negative = inhibition, % at 57.5 µM; in the data active = activity change below about -60%; inconclusive = no clear call, values can overlap the other calls; inactive = above about -39%; also: % is scaled to controls: 0 for no effect and ±100 for the full control effect
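Steps: HFFs plated, 16 h 37C; compounds added; HCMV-luciferase added to MOI 1 PFU/cell; 72 h 37C; OneGlo reagent, 5 min room temperature; luminescence read, normalized to controls.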
Pf growth 48h = P. falciparum growth inhibition at 48 hours (one generation); P. falciparum luciferase growth in erythrocytes, 48 h; Potency, µM (highest dose often 28.7 µM), inactives show at the highest dose activity change, negative = inhibition, usual class: inhibitors; 310,000 compounds, 5.9% hits; AID 504832; also: potency is read from the fitted curve at half-maximal effect; % is scaled to controls: 0 for no effect and ±100 for the full control effect
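Cell-based growth assay: transgenic P. falciparum expressing firefly luciferase, cultured in red cells within RPMI 1640 containing 0.5% w/v Albumax, 24 mM bicarbonate and gentamycin. A drop in luciferase activity indicates inhibition.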
HCV inhibitor = blocks hepatitis C virus; Huh7.5.1 HCVcc-Cre infection, luciferase reporter, 44 h; Potency, µM (highest dose often 41.8 µM), for inactives: top-dose activity change, negative = inhibition, usual class: inhibitors; 340,000 compounds, 3.4% hits; AID 651820; also: potency is read from the fitted curve at half-maximal effect; % is scaled to controls: 0 for no effect and ±100 for the full control effect
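Compounds are dispensed onto cells plated 4 h earlier at 1,000 per well, with HCVcc-Cre virus (about 0.5 moi) added next. Following 44 h of culture, luminescent signal is measured for 15 sec after 15 min with substrate at room temperature.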
Pf growth 96h = P. falciparum growth inhibition at 96 hours; P. falciparum luciferase reporter growth, 96 h; Potency, µM (top dose mostly 28.7 µM), without a hit: top-dose activity change, negative = inhibition, usual class: inhibitors; 320,000 compounds, 6.9% hits; AID 504834; also: potency is read from the fitted curve at half-maximal effect; % is scaled to controls: 0 for no effect and ±100 for the full control effect
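96 h incubation, 37 C, 5% CO2, of luciferase-reporter P. falciparum-infected RBCs (2% hematocrit, 0.05% parasitemia final) with test compounds; endpoint luminescence.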
Numbers without * were called inactive; ? = inconclusive; nt = no result given; [ ] = another dose, or the depositor's remark. Unless noted, calls follow the shape of the dose curve; as a rule, active = well fitted curve in the direction sought with a large enough effect; inconclusive = small, poorly fitted or top-dose-only effect, or another doubt; inactive = no such curve, though single readings can be large; an effect the other way counts as inactive or inconclusive.

SMILES	SARS PLpro yeast	Sm TGR inh	HCMV antiviral	Pf growth 48h	HCV inhibitor	Pf growth 96h
COc1ccccc1NC(=O)COC(=O)C1=NN(c2ccccc2)C(=O)CC1	-6.7%	nt	13.2	nt	-2.3%	nt
COC(=O)[C@H](Cc1ccccc1)NS(=O)(=O)N[C@@H](Cc1ccccc1)C(=O)OC	-2.0%	-0.3%	-62.2*	15.0%	11.5%	36.7%
COc1ccc(N2CCN(C(CNC(=O)C3CCCCC3)c3ccco3)CC2)cc1 (centres undefined)	3.1%	1.4%	-9.7	13.1µM*	-2.2%	?
CCOC(=O)C(=Cc1ccc(-n2cncn2)cc1)C(=O)OCC	-14.1%	15.8µM*	-100.1*	?	-25.3%	?
CC(C)C[C@]1(c2ccccc2)ON(c2ccccc2C(F)(F)F)C1=O	-0.2%	1.0%	10.1	9.28µM*	7.0%	?
COCC(=O)OCC(=O)c1cc(C)n(-c2ccc(Br)cc2)c1C	-8.8%	-20.2%	11.7	-11.1%	11.2%	?
CC(=O)c1ccc(NC(=O)N2CCN(c3cccc(Cl)c3)CC2)cc1	-21.9%	-7.5%	-8.1	4.65µM*	12.6µM*	?
CNc1nc(N)c([N+](=O)[O-])c(Nc2cccc(F)c2)n1	-1.2%	-0.8%	43.6	?	22.4µM*	?
Cc1cc(OCCn2ccnc2)ccc1C(C)C	-7.1%	-10.5%	-36.4	-7.8%	-9.0%	?
CN(C)CCOCCOc1ccc(Cl)cc1C(C)(C)C	-1.5%	7.6%	?	?	?	483.8%
COc1ccc(CN(C)C(=O)CCl)cc1	-0.7%	22.4µM*	0.5	13.1µM*	?	10.4µM*
CCC[C@H]1[C@@H](NC(=O)Nc2ccccc2)CC[C@@]23CCCN2C(=O)CCC[C@@H]13	nt	nt	7.1	nt	nt	nt
COc1ccc(-c2nn(CCC#N)cc2C(=O)NCc2ccccc2)cc1OC	-0.1%	-15.4%	25.3	232.4%	0.7%	11.7µM*
Cc1ccc(NC(=O)[C@@H](NC(=O)c2cccc(S(=O)(=O)N3CCOCC3)c2)C(C)C)cc1C	-6.1%	-4.2%	-25.6	?	10µM*	?
CN(CC(=O)NCCCc1ccccc1)S(=O)(=O)c1ccc(Br)cc1	-5.1%	-12.1%	-4.0	1.9%	5.8%	?
O=C(NCCN1CCCC1)[C@@H]1[C@@H](CO)[C@@H]2Cn3c(cccc3=O)[C@@H]2N1C(=O)c1ccccc1	nt	nt	30.0	nt	nt	nt
FC(F)Oc1ccc(COc2ccc3c(-c4ccccn4)noc3n2)cc1	nt	nt	12.1	nt	nt	nt
COc1ccccc1OCCCCCc1c(C)n[nH]c1C	4.6%	6.1%	-61.4*	?	?	?
O=S(=O)(Nc1ccccc1O)c1ccc(Cl)nc1	0.6%	0.1%	4.7	6.3%	10.8%	18.6%
Cc1ccc(NC(=S)/N=C(\N)Nc2nc(C)c3cc(C)ccc3n2)c(C)c1	?	-10.6%	-86.3*	?	2.82µM*	?
c1ccc(-c2nnc(N3CCN(c4ccccn4)CC3)c3ccccc23)cc1	-17.2%	6.3%	?	7.38µM*	14.1µM*	nt
O=C(NCCc1ccccc1)c1ccc(CS(=O)(=O)Cc2ccccc2Cl)o1	nt	50.1µM*	-15.8	nt	nt	nt
FC(F)(F)c1ccc(Cl)c(NC(=S)N/N=C/c2ccccc2Cl)c1	-2.8%	2.2%	79.0	?	4.1%	1.47µM*
Cc1cc(N2CCCCC2)nc(N2CCCCC2)n1	-0.4%	1.2%	-61.4*	28.0%[1.15 µM]	3.0%	?
COc1ccc(O)c(CN2CCCC(C(=O)c3ccccc3SC)C2)c1 (centres undefined)	-1.9%	?	14.8	5.22µM*	11.2µM*	16.2%
SMILES	SARS PLpro yeast	Sm TGR inh	HCMV antiviral	Pf growth 48h	HCV inhibitor	Pf growth 96h
OCC1(Cc2ccccc2)CCCN(Cc2cn[nH]c2-c2ccccc2)C1 (centres undefined)	-1.3%	1.2%	-18.3	-10.1%	12.9%	?
COc1ccc2c(c1)NC(c1ccc(OCC(C)C)cc1)=NC(c1ccncc1)=N2	nt	-8.2%	11.5	nt	nt	nt
Cc1ccc(S(=O)(=O)Nc2cccc(C(=O)NC3CCN(Cc4ccccc4)CC3)c2)cc1F	6.5%	-3.2%	?	?	?	?
CCCCN(CC)CCNC(=O)C1CCCN(c2ncnc3onc(C)c23)C1 (centres undefined)	nt	-2.0%	9.1	nt	nt	nt
COc1ccc(OC)c(NC(=O)CSc2ncnc3c2cnn3-c2ccccc2Cl)c1	-15.7%	?	nt	10.4µM*	0.891µM*	-26.7%
CCCCn1c(N)c(N(CCOC)C(=O)COC(=O)c2ccccc2NCCO)c(=O)[nH]c1=O	nt	nt	-25.8	nt	2.6%	nt
COC(=O)c1ccccc1NC(=O)c1cc2sccc2n1C	0.8%	-0.1%	-12.2	-3.6%	-16.4%	0.3%
Cc1ccc(C(C)(C)C)c(OCCCn2ccnc2)c1	-41.7%	-15.8%	3.4	?	-8.9%	?
O=C(/C=C/c1ccc(Cl)cc1)c1ccc([N+](=O)[O-])o1	0.1%	?	-77.6*	?	-4.1%[8.37 µM]	40.5%
COc1ccccc1CNC(=O)Cn1nc(C(F)(F)F)cc1C	-2.5%	-5.0%	-7.1	11.7µM*	1.9%	14.7µM*
CCOC(=O)C1=C[C@@H](c2ccccc2)N(S(=O)(=O)c2ccc(C)cc2)[C@H]1c1ccccc1Cl	nt	nt	-24.3	nt	nt	nt
CCOC(=O)c1c(C)[nH]c(C)c1C(=O)CSc1nnc(-c2ccco2)n1Cc1ccccc1	-5.3%	-8.0%	17.3	7.38µM*	7.7%	14.7µM*
CO[C@@H]1CN(C)C(=O)c2cc(NS(=O)(=O)c3ccc(C)cc3)ccc2OC[C@H](C)N(Cc2nccs2)C[C@H]1C	nt	nt	7.5	nt	nt	nt
COc1ccc(CNC(=O)C2CCCN2C(=O)Nc2cccc(Cl)c2)cc1 (centres undefined)	nt	nt	39.2	nt	nt	nt
CCOc1ccc(-c2ccc(NS(=O)(=O)c3cc(C)c(C)cc3C)cc2)nn1	nt	5.7%	-77.1*	nt	nt	nt
Cc1ccc2c(c1)C1CN(C)CCC1N2C(=O)c1cccnc1Cl (centres undefined)	-0.6%	-21.0%	12.4	-15.4%	0.1%	46.7%
COc1ccc(/C=C/C(=O)NC(=S)NCC2CCCO2)cc1 (centres undefined)	3.1%	-4.0%	-33.4	36.3%	-29.5%	2.1%
CCOc1ccc(NC(=O)Nc2cc(C(=O)O)ccc2N2CC3CC(C2)c2cccc(=O)n2C3)cc1 (centres undefined)	-3.0%	-1.2%	-34.8	-14.9%	-4.6%	?
CCCSc1cc(N2CCOCC2)nc(-c2ccccc2Cl)n1	-21.0%	-6.7%	-18.9	nt	-44.0%	11.7µM*
CC(=O)Nc1ccc(OC(=O)c2cc3ccccc3oc2=O)cc1	2.0%	0.5%	-21.4	18.9%	4.6%	11.7µM*
Cc1ccccc1OCCC(=O)OCC(=O)Nc1c(C)nn(-c2ccccc2)c1C	-3.4%	-10.0%	-20.6	4.2%	?	60.1%
CC[C@]1(c2ccccc2OC)ON(c2ccccc2C(F)(F)F)C1=O	0.3%	-3.4%	-28.9	0.522µM*	?	0.415µM*
